Screening results (PubChem)
VDR inhibitor: inhibitors of human vitamin D receptor; P11473; VDR-SRC2-3 peptide fluorescence polarization, 2 h; Potency, µM, actives largely listed as inhibitors; 400,000 tested, 0.93% active; AID 504847
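Two reagent solutions held at 4 deg C in the dark were dispensed, compounds pinned at 23 nl, and the mixture incubated 2 h at room temperature. Read-out: fluorescence polarization of VDR–SRC2-3 peptide binding.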
PLK1 PBD inh: inhibitors of human PLK1 polo-box domain binding. P53350. Plk1 PBD binding of FITC phosphopeptide, fluorescence polarization. Potency, µM, actives largely listed as inhibitors. 360,000 tested, 2.8% active; note: series mostly up to about 57 µM; nearly all actives have a fitted effect of over 65% in size
GCN5L2 inh: GCN5L2 (KAT2A) acetyltransferase inhibition | Q92830 | AID 504327 | 390,000 tested, 0.21% active | Potency, µM (titrated, usually from 58.9 µM), hits mostly inhibitors | GCN5L2 HAT assay, ThioGlo1 CoA-SH fluorescence
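ThioGlo1-coupled HAT assay: 20nM GCN5L2, 70uM acetyl-CoA, 75uM H3(1-25) peptide, pH 7.5. Fluorescence read at 340/540nm at start and after 20 min at room temperature.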
ALOX12 inh: ALOX12 (human) lipoxygenase inhibition | P18054 | purified 12hLO, xylenol orange hydroperoxide absorbance | Potency, µM (highest dose often 108 µM), hits mostly inhibitors | 580,000 tested, 1.1% active | AID 1671190
Target sequence (P18054 whole entry, looked up): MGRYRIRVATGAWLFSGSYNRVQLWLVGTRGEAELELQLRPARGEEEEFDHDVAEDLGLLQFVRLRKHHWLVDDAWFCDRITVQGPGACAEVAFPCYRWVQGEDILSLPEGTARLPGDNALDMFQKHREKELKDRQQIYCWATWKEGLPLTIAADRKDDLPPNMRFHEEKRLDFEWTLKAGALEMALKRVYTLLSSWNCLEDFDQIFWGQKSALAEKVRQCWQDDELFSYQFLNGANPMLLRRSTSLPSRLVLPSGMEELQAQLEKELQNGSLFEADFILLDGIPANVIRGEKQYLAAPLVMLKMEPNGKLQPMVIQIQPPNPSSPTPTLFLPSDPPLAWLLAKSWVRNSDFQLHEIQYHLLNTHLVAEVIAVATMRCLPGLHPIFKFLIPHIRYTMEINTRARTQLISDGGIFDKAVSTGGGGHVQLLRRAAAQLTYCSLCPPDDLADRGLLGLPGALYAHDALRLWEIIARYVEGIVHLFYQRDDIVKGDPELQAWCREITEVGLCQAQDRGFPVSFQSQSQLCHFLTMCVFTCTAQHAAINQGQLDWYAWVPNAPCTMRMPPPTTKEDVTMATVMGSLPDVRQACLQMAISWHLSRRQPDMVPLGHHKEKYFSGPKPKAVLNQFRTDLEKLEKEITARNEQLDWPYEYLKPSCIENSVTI
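Hydroperoxide product was detected by ferrous iron/xylenol orange as the 573 to 405 nm absorbance ratio. Arachidonic acid at 40 uM (final) was turned over for 30 min at room temperature by 150 nM human 12hLO, pH 7.0 Hepes buffer, after 15 min compound preincubation.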
Hits are given with their value. Sampled rows, rich in hits. Any-hit rate of the full collection: about 3%. Calls come from the whole dose curve; as a rule, active = well fitted curve in the direction sought with a large enough effect; inconclusive = small, poorly fitted or top-dose-only effect, or another doubt; inactive = no such curve, though single readings can be large; an effect the other way counts as inactive or inconclusive.

Screening O=C(Cc1noc(C(=O)NC2CC2)n1)Nc1cccc2ncccc12 returned ALOX12 inh inactive.
For COc1ccc2[nH]c(C[C@@H]3C[C@@H](C(C)C)[C@H](CNC(=O)C4CCC4)C=C3C)nc2n1 the results were ALOX12 inh inactive.
COC(=O)c1c(C)[nH]c(-c2csc(NC3CC3)n2)c1C was read as ALOX12 inh 31.6µM.
For COc1ccc(C=O)c(OCc2cn(CC(=O)c3ccc(O)cc3)nn2)c1 the results were VDR inhibitor inactive, PLK1 PBD inh inactive and ALOX12 inh 1.3µM.
For N#CC(=C(/N)Sc1ccccc1N)/C(C#N)=C(/N)Sc1ccccc1N the results were GCN5L2 inh inactive and ALOX12 inh inconclusive.
`C#CCOC(=O)Nc1cccn(Cc2c(Cl)cccc2Cl)c1=O` gave VDR inhibitor inactive, PLK1 PBD inh inactive, GCN5L2 inh inactive and ALOX12 inh inactive.
`Nc1[nH]c(=O)[nH]c(=O)c1N=Cc1ccccc1` gave VDR inhibitor 70.8µM and PLK1 PBD inh inconclusive.
Screening Cc1ccc(NC(=O)C(C#N)=C2CCCC2)cc1 returned ALOX12 inh inactive.
CC1CC1C(=O)OCC(=O)Nc1ccc(N=Nc2ccccc2)cc1 (stereo not drawn) was read as VDR inhibitor inactive, PLK1 PBD inh inactive, GCN5L2 inh inactive and ALOX12 inh inactive.
For O=[N+]([O-])c1ccc(SCCc2ccncc2)cc1 the results were VDR inhibitor inconclusive, PLK1 PBD inh 19µM, GCN5L2 inh inactive and ALOX12 inh inconclusive.
For CNS(=O)(=O)c1cc(C(=O)NCC2(c3ccccc3)CC2)cc(C)c1C the results were ALOX12 inh inactive.
`COc1ccc(/C=C/C(=O)c2ccc(O)cc2O)cc1` gave VDR inhibitor inconclusive and GCN5L2 inh inactive.
For CCOC(=O)c1c(NC(=O)C(C)Oc2ccc(Cl)c(C)c2)sc2c1CCCC2 (stereo not drawn) the results were VDR inhibitor 79.4µM, GCN5L2 inh inactive and ALOX12 inh inactive.
Screening OC(c1cccc(Cl)c1Cl)C(F)(F)F (stereo not drawn) returned ALOX12 inh inactive.
O=C1NC(=O)C(c2cn(-c3ccccc3)nc2-c2ccc(F)cc2)N1 (stereo not drawn) was read as VDR inhibitor inconclusive, PLK1 PBD inh 5.3µM, GCN5L2 inh inactive and ALOX12 inh inactive.
Screening CCC(=O)Nc1cccc(-c2nnc(SCC(=O)c3ccccc3)n2C)c1 returned VDR inhibitor inactive, PLK1 PBD inh 26.7µM, GCN5L2 inh inactive and ALOX12 inh inconclusive.
Screening Nc1ncnc2c1ncn2[C@@H]1O[C@H](COP(=O)(O)OP(=O)(O)CP(=O)(O)O)[C@@H](O)[C@H]1O returned VDR inhibitor inactive, GCN5L2 inh inactive and ALOX12 inh 16µM.
For CCOc1ccc(/C=C/c2nc(C#N)c(N3CCC(C(N)=O)CC3)o2)cc1 the results were ALOX12 inh inactive.
COc1ccc2ccccc2c1CN(C)Cc1ccccc1 was read as VDR inhibitor inactive, PLK1 PBD inh inactive, GCN5L2 inh inactive and ALOX12 inh inactive.
Screening C/C(=N/Nc1ccc(C(=O)O)cc1)c1ccc2c(c1)Nc1ccccc1S2 returned VDR inhibitor inactive, PLK1 PBD inh 29.9µM and ALOX12 inh 28.2µM.
For Nc1ccc2nc(SCc3ccccc3F)sc2c1 the results were VDR inhibitor inactive, PLK1 PBD inh 15µM, GCN5L2 inh inactive and ALOX12 inh inactive.
For CCOC(=O)C1(CC2CCCCO2)CCN(C(=O)Nc2cccc(SC)c2)CC1 (stereo not drawn) the results were VDR inhibitor inactive, PLK1 PBD inh 21µM, GCN5L2 inh inactive and ALOX12 inh inactive.
COc1cc2c(cc1OC)C(CNC(=O)CC(C)C)N(C(=O)Nc1ccccc1)CC2 (stereo not drawn) was read as ALOX12 inh inactive.
`COC[C@@H]1CN(S(=O)(=O)c2ccc(C)cc2)C[C@H]1c1nc(C)no1` gave ALOX12 inh inactive.
For Cc1ccc(C(=O)Nc2cc3c(cc2SCc2ccco2)n(C)c(=O)n3C)cc1 the results were ALOX12 inh 7.94µM.
Screening CSCCC(=O)NCCc1ccsc1 returned ALOX12 inh inactive.
O=C(CCS(=O)(=O)C1CCCC1)NCC(O)c1cccc(Cl)c1 (stereo not drawn) was read as ALOX12 inh inactive.
`COCCOCCn1c(/C=C/c2ccccc2)nc2ccccc21` gave VDR inhibitor inconclusive, PLK1 PBD inh 19µM, GCN5L2 inh inactive and ALOX12 inh inactive.
For O=C(COc1ccc2ccccc2c1)NN1C(=O)c2ccccc2C1=O the results were VDR inhibitor inactive, PLK1 PBD inh 27µM, GCN5L2 inh inactive and ALOX12 inh inactive.
CCN(CC)Cc1c(O)ccc2c(-c3ccccc3)cc(=O)oc12 was read as VDR inhibitor inactive, PLK1 PBD inh inactive, GCN5L2 inh inactive and ALOX12 inh inconclusive.
For CC(NC(=S)NCCc1ccccc1)c1ccc(C(C)(C)C)cc1 (stereo not drawn) the results were ALOX12 inh 40µM.
`Cc1cc(C)c2c(=O)c(C#N)coc2c1` gave VDR inhibitor inactive, PLK1 PBD inh 16.8µM, GCN5L2 inh inactive and ALOX12 inh inactive.
O=C(NC1CCN(c2cc(-c3ccccc3)[nH]n2)CC1)c1cnccn1 was read as ALOX12 inh inactive.
`O=C(COc1ccc2ccccc2c1)N/N=C/c1ccccn1` gave VDR inhibitor inactive, PLK1 PBD inh 19µM, GCN5L2 inh inactive and ALOX12 inh inactive.
`Cn1c(=O)c2[nH]c(=O)cnc2n(C)c1=S` gave VDR inhibitor inactive, PLK1 PBD inh 29.9µM, GCN5L2 inh inactive and ALOX12 inh inactive.
For c1cncc(CNc2ncncc2-c2cccnc2)c1 the results were VDR inhibitor inactive, GCN5L2 inh inactive and ALOX12 inh inconclusive.
`COCCn1c(C)cc(C(=O)CSc2nc3ccccc3c(=O)[nH]2)c1C` gave VDR inhibitor inactive, PLK1 PBD inh inactive, GCN5L2 inh inactive and ALOX12 inh inactive.
For COc1ccc(-c2ocnc2C(=O)Nc2ccccc2C)cc1OC the results were ALOX12 inh inactive.
For COc1ccc(C2=NOC(C(=O)NCc3ccccc3)C2)cc1 (stereo not drawn) the results were VDR inhibitor inactive, PLK1 PBD inh 27µM, GCN5L2 inh inactive and ALOX12 inh inactive.
CC1(C)CC(=O)C(Sc2ccccc2[N+](=O)[O-])=C(O)C1 was read as VDR inhibitor inactive, PLK1 PBD inh 11µM, GCN5L2 inh inactive and ALOX12 inh inactive.
Screening COc1ccc(C2=Nc3ccccc3OC2)cc1 returned VDR inhibitor inactive, PLK1 PBD inh inactive, GCN5L2 inh inactive and ALOX12 inh 45µM.
